Source: PubChem
Sampled rows, rich in hits. Any-hit rate of the full collection: about 2.4%.
Pol kappa inh-1: inhibitors of human DNA polymerase kappa | purified Pol kappa, fluorescent DNA synthesis assay, 10 min | Potency, µM (top dose mostly 107 µM), inactives show at the top dose activity, negative = inhibition, hits mostly inhibitors | Q9UBT6 | 400,000 compounds, 0.53% hits | AID 588579; note: % is set by controls: 0 for no effect and ±100 for the full control effect
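10 nM Pol kappa preincubated 15 min at room temperature with compounds, then reaction started with substrate at 50 nM final. Fluorescence read kinetically at 0 and 10 min; buffer-only wells served as negative control.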
Pol beta inh: inhibitors of human DNA polymerase beta | P06746 | Pol beta primer extension/strand displacement, fluorescence kinetic | Potency, µM (series often up to 114 µM), for the others: at the highest dose activity change, negative = inhibition, hits mostly inhibitors | 340,000 compounds, 1.3% hits; note: % is set by controls: 0 for no effect and ±100 for the full control effect
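Pol beta (10 nM) was preincubated with compound for 15 min at room temperature. The reaction was then started with 50 nM substrate and read immediately and after a further 10 min at room temperature.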
POLI inh: inhibitors of human DNA polymerase iota. Q9UNA4. 390,000 compounds, 1% hits. Potency, µM (series often up to 115 µM), for the others: at the highest dose activity, negative = inhibition, hits mostly inhibitors. Pol iota fluorescent replication assay, 10 min
Target sequence (Q9UNA4 whole entry, looked up): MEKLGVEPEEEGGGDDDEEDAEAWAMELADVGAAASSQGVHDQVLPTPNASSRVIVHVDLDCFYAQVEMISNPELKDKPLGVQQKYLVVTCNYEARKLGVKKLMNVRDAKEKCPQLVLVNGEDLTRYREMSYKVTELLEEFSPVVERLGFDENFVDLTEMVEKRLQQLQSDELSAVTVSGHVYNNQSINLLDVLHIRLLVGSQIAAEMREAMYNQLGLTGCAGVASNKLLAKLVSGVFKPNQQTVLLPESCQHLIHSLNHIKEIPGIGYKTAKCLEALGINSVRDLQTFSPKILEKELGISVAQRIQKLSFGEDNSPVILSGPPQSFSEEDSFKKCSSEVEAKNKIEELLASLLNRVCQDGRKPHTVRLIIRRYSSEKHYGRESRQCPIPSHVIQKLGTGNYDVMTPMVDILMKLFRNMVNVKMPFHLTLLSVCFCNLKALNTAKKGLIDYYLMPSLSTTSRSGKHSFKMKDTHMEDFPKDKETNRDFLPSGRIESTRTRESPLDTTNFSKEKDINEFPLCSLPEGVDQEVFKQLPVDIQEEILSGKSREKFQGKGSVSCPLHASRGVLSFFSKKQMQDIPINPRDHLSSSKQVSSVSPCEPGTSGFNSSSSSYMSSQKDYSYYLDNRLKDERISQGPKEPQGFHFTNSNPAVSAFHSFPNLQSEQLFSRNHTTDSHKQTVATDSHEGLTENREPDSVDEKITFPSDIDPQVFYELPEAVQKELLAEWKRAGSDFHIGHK
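Pol iota at 10 nM preincubated 15 min with compounds at room temperature; reaction started with fluorescent substrate, 50 nM final. Fluorescence read kinetically at 0 and 10 min; buffer-only wells as negative control.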
GLS inhibitor: inhibitors of human glutaminase (GLS); Potency, µM (top dose mostly 45.5 µM), inactives show top-dose activity change, negative = inhibition, usual class: inhibitors; GLS enzymatic activity, qHTS titration; O94925; 410,000 compounds, 0.21% hits; AID 624170; note: % is set by controls: 0 for no effect and ±100 for the full control effect
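hKGA in 45 mM KH2PO4 (pH 8.2), 0.02% Tween-20 with compound, then 1mM L-Glutamine (stock as added) plus glutamate oxidase/HRP/Amplex red coupling mix. Fluorescence read initially and after 30 min at RT; signal change reflects glutamate formation.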
Pol eta inh-1: DNA polymerase eta (human) inhibition | Potency, µM (titrated, usually from 114 µM), inactives show at the highest dose activity change, negative = inhibition, hits mostly inhibitors | Q9Y253 | 390,000 compounds, 1.2% hits | recombinant Pol eta, fluorescent DNA replication assay; note: % is set by controls: 0 for no effect and ±100 for the full control effect
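Pol eta (10 nM) was preincubated with compounds for 15 min at room temperature, after which fluorescent replication substrate (50 nM final) was added to start the reaction. Fluorescence was read kinetically at 0 and 10 min.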
APE1 inh: blocks human APE1 abasic DNA cleavage. 350,000 compounds, 0.35% hits. AID 2517. Potency, µM (highest dose often 65.8 µM), inactives show at the top dose activity change, negative = inhibition, actives largely listed as inhibitors. P27695. recombinant APE1, TAMRA/BHQ-2 abasic DNA cleavage fluorescence;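 note: plate controls were vehicle for no effect and reference inhibitor for full effect; nearly all actives have a fitted effect of over 55% in size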
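Incision of a quenched TAMRA/BHQ-2 THF abasic-site duplex (50 nM) by 0.75 nM APE1, after 15 min compound preincubation, measured as fluorescence increase over three 60 s reads. Values normalized to buffer, DMSO and NSC13755 control wells.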
Pol kappa inh-2: Pol kappa (human) inhibition, cherry-pick confirmation; shares compounds with Pol eta inh-1; purified Pol-kappa, fluorescent strand-displacement substrate; Potency, µM, hits mostly inhibitors; 920 compounds, 76% hits
Pol eta inh-2: Pol eta (human) inhibition, cherry-pick confirmation; Pol eta primer extension, TAMRA/BHQ fluorescence, 10 min; AID 720502; 2,600 compounds, 64% hits; shares compounds with Pol eta inh-1; Potency, µM, usual class: inhibitors
* marks the source's active call; other numbers are inactive results; ? = inconclusive; nt = no result shown; [ ] = remark or other dose. Calls come from the whole dose curve; as a rule, active = well fitted curve in the direction sought with a large enough effect; inconclusive = small, poorly fitted or top-dose-only effect, or another doubt; inactive = no such curve, though single readings can be large; an effect the other way counts as inactive or inconclusive. Potency is the fitted concentration of half-maximal effect.

SMILES | Pol kappa inh-1 | Pol beta inh | POLI inh | GLS inhibitor | Pol eta inh-1 | APE1 inh | Pol eta inh-2 | others
Nc1c(C(=O)N/N=C/c2ccc(Cl)cc2)cnn1-c1ccccc1 | -11% | -8% | 147% | 10% | -10% | -4% | nt
CC[N+](CC)(CC)CCCCOc1ccc2c(c1)C(=O)c1cc(OCCCC[N+](CC)(CC)CC)ccc1-2 | -27% | -102% | ? | -6% | ? | ? | ?
COc1cccc(OCCOc2ccc(/C=C3/SC(=S)NC3=O)cc2)c1 | -53% | 10µM* | ? | -11% | 28µM* | -5% | 85* | Pol kappa inh-2=?
NCCCC[C@@H]1NC(=O)[C@H](CCC(=O)O)NC(=O)c2cc([N+](=O)[O-])cc(I)c2OCC[C@@H](C(N)=O)NC1=O | 25µM* | 1% | ? | -13% | 14µM* | ? | 30*
COc1ccc2c(c1)c(C(C)=O)c(C)n2C | -11% | -13% | 48% | 0% | 0% | -1% | nt
Cc1ccc(C(=O)N/C(=C/c2ccco2)C(=O)Nc2cccc(C(=O)O)c2)cc1 | ? | 1% | ? | 1% | 22µM* | 11% | ?
Cc1ccc2nc(SC(C)C(=O)NC3CCCc4ccccc43)[nH]c2c1 (stereo unspecified) | -21% | -3% | 11% | -3% | -15% | -4% | nt
Cc1cccc(NC(=O)/C(=C\c2ccc([N+](=O)[O-])o2)NC(=O)c2ccc(Cl)cc2)c1 | ? | 10µM* | ? | 10% | 10µM* | 2% | ?
O=C(Cn1ncc2c3ccccc3n(Cc3ccc(F)cc3)c2c1=O)NC1CCCCCC1 | -9% | 41% | 5% | 1% | -12% | nt | nt
O=C(CSc1nc2c(cnn2-c2ccc(F)cc2)c(=O)[nH]1)Nc1ccc(Br)cc1 | -10% | ? | -5% | 7.9µM* | 56µM* | nt | ? | Pol kappa inh-2=17*
Cc1cc(Cl)n2c(nc3cc(F)c(F)cc32)c1C#N | -1% | 50µM* | 6.3µM* | -10% | 56µM* | -3% | ?
COc1ccccc1/C=C1/SC(=O)N(CCC(=O)Nc2ccc(S(=O)(=O)Nc3nccs3)cc2)C1=O | -14% | ? | 50µM* | -6% | 20µM* | 2% | ?
CN1CCN(CCC(=O)N/N=C/c2ccccc2F)CC1 | -3% | 2% | 26% | 9% | -1% | 3% | nt
NS(=O)(=O)c1ccc(CCNC(=O)COc2ccc3c4c(c(=O)oc3c2)CCC4)cc1 | -8% | -11% | -7% | 4% | -1% | 56% | nt
CCCn1cc(S(=O)(=O)CC(=O)Nc2ccc(OC)cc2OC)c2ccccc21 | 1% | 84% | 40% | 18% | -15% | 1% | nt
O=C1Nc2ccccc2/C1=C/c1cccnc1 | -12%[60.1 µM] | 31% | ? | 16% | 18% | 11% | nt
Cc1[nH]c2ccccc2c1/C=N/Nc1cccc(C(=O)O)c1 | ? | ? | ? | 6% | 56µM* | -6% | ?
O=[N+]([O-])c1ccc(N2CCCCC2)nc1 | 4% | 5% | 1% | 7% | -9% | -7% | nt
COCCCn1c(Cc2csc(Nc3cccc(Cl)c3)n2)nnc1SCC(=O)OC | 40µM* | 25µM* | 22µM* | ? | 20µM* | ? | 38* | Pol kappa inh-2=17*
CCN(CC)CCNC(=O)Cn1nc(C)c2c(C)n(-c3ccccc3)nc2c1=O | -2% | 1% | ? | -13% | -11% | nt | nt
O=C(COc1ccccc1)NCCSCc1ccco1 | ? | ? | ? | 19% | 14µM* | ? | ?
Cc1ccc(-c2cc(C(=O)Nc3c(C)n(C)n(-c4ccccc4)c3=O)no2)cc1 | 5% | -5% | -7% | -5% | -19% | -1% | nt
COn1c(=O)c(=O)n(O)c2ccccc21 | -20% | 0% | -3% | 15% | 1% | 0% | nt
N/C(=N\OC(=O)c1ccc(Cl)cc1Cl)c1ccccn1 | -28% | -12% | -1% | 1% | -10% | -4% | nt
Cc1cc(C)cc(-n2cccc2/C=C2/C(=N)N3C(=NC2=O)SN=C3S(C)(=O)=O)c1 | -10% | 45µM* | ? | 35% | 40µM* | ? | ?
SMILES | Pol kappa inh-1 | Pol beta inh | POLI inh | GLS inhibitor | Pol eta inh-1 | APE1 inh | Pol eta inh-2 | others
CCCN1C(=O)/C(=C\C=C2\N(CC)c3ccccc3C2(C)C)SC1=S | -16% | -14% | ? | -1% | ? | 5% | nt | Pol kappa inh-2=53*
CCOC(=O)c1cnc(SCC(=O)Nc2ccc(NC(C)=O)c(OC)c2)nc1N | -13% | 56% | 13% | 13% | -13% | -5% | nt
CCCCNS(=O)(=O)c1ccc2nc(-c3cccnc3)cc(C(=O)NC3CC3)c2c1 | -16% | ? | -23% | -6% | -6% | 10% | nt
O=C(c1[nH]c(C(F)(F)F)nc1-c1ccccc1)N1CCN(c2ncc(C(F)(F)F)cc2Cl)CC1 | nt | nt | nt | 5% | nt | nt | nt
O=c1cc(-c2ccccc2)oc2ccccc12 | 4% | nt | 24% | 6% | -6% | 26% | nt
O=C(CCSc1ccccc1)NCCSCc1ccco1 | -6% | ? | 2% | 13% | ? | 3% | nt
COc1ccccc1C(=O)N/C(=C/c1ccc(Br)cc1)C(=O)NCCO | -15% | 36% | 4% | 11% | -2% | -1% | nt
COc1ccc(NC(=O)CCCn2nc(C)c3c(C)n(-c4ccccc4)nc3c2=O)cc1OC | 0% | 9% | 28% | -1% | -10% | 20% | nt
CC/C=C\CC[C@H](O)C1=CCCCC1=O | nt | nt | nt | nt | nt | -1%[12.4 µM] | nt
COc1cc(OC)c(NC(=O)CN(C)S(=O)(=O)c2ccc3[nH]c(=O)oc3c2)cc1Cl | ? | ? | -5% | 3% | 22µM* | 5% | ? | Pol kappa inh-2=42*
CC(C)N(C(=O)NC(=O)Nc1ccc(S(=O)(=O)N2CCCC2)cc1)S(C)(=O)=O | 6% | 14% | -30% | -7% | -9% | 5% | nt
COc1ccc2nc(N=NC3=C(O)CC(C)(C)CC3=O)sc2c1 | -17% | 4% | 5% | 5% | -17% | -5% | nt
COCCCn1c(=N)c(S(=O)(=O)c2ccccc2)cc2c(=O)n3cc(C)ccc3nc21 | 2% | -1% | 8% | -3% | -17% | nt | nt
Cc1ccc(S(=O)(=O)N2CCOCC2)cc1NC(=O)CSc1nc2ccccc2c(=O)n1Cc1ccccc1 | 6% | -10% | 23% | 11% | -6% | 0% | nt
